Molecules are shown by their SMILES. Screen size: about 52,000 compounds; about 1,700 (3.3%) were called active. Rule as the data show it: active = survival mostly below about 52% (no sharp cut-off); inactive = mostly above about 56%. What follows is part of a selection rich in actives, with near analogues and random picks from the rest.

The subject of this assay is Wild type. Briefly: growth inhibition of S. aureus wild type versus tarO mutant, primary screen, teichoic acid synthesis inhibitors, RN4220, OD600 (AID 463173). Particulars: S. aureus RN4220 wild type/DeltatarO growth, OD600, 18 h, stronger effect = lower value, screened at 18.75 µg/mL (by protocol).
In the case of `CC(=O)NC(C)c1nc2ccccc2n1Cc1ccccc1Cl` (stereo not drawn), the survival is 91% (inactive). Take `COc1ccc(OCC(=O)Nc2nnc(S(=O)(=O)N3CCc4ccccc43)s2)cc1`: the survival was 73% (inactive).

For the molecule `COC(=O)c1c(NC(=O)CCCOc2ccccc2C)sc2c1CCC2`, the survival was 4% (active).

Consider `Cc1nc2nc(NC(=O)c3ccc(F)cc3)[nH]n2c(=O)c1Cc1ccccc1`, for which the survival is 88% (inactive). As to `CC(C)Sc1nc2sc3c(c2c(=O)n1Cc1ccccc1)CCCC3`, the survival was 5% (active). The figure for `CCCOc1cccc(NC(=O)c2c(-c3ccccc3Cl)noc2C)c1` is 71% (inactive).

Regarding `Cc1cccc(NC(=O)CN2C(=O)COc3ccc(S(=O)(=O)N4CCC(C)CC4)cc32)c1C`, the survival was 101% (inactive). Take `CC(=O)Nc1c(C)nn(-c2ccccc2)c1N1CCC(C(=O)Nc2ccc(F)cc2Cl)CC1`: the survival was 60% (inactive).

Consider `CCOCCc1nn2c(=O)cc(COC(=O)c3ccccc3OC)nc2s1`, for which the survival was 78% (inactive). Then `Cc1ccc(C)c(N2CCN(CCCNC(=O)Nc3ccc(Cl)cc3)CC2)c1`, with -6% (active); and `COc1ccccc1OCCSc1nc(-c2ccc(C(C)(C)C)cc2)nc2cc(=O)[nH]n12`, with 22% (inactive); and `Cc1ccc(OCCn2c(C3CC(=O)N(Cc4ccc(F)cc4)C3)nc3ccccc32)c(C)c1` (stereo not drawn), with -15% (active). For the molecule `CCc1nn(CC(=O)NCc2cccc(OC)c2)c(=O)c2cc3cc(F)ccc3n12`, the survival is 69% (inactive).

As to `COc1ccc(N2CCN(C(CNC(=O)C(=O)NCCc3ccccc3)c3cccnc3)CC2)cc1` (stereo not drawn), the survival is 84% (inactive). With `Cn1cc(-c2cc3n(n2)CCC(=O)N3CCCC(=O)Nc2ccccc2F)c2ccccc21`, the survival is 159% (inactive). On to `Cc1cccc(C(=O)N2CCc3cc(CNC(=O)c4cc5ccccc5[nH]4)ccc32)c1`, for which the survival was 72% (inactive). Then `Cc1nn(C)c2c1c(-c1ccccc1)cc(=O)n2Cc1c(F)cccc1Cl`, with -6% (active); and `O=C(Nc1c(C(=O)N2CCN(c3ccc(F)cc3)CC2)oc2ccccc12)c1ccco1`, with 88% (inactive); and `CCC(C)c1ccc(OCC(=O)Nc2cccc3ccc(C)nc23)cc1` (stereo not drawn), with -12% (active).

In the case of `CCc1ccc(C(=O)c2cn(CC(=O)Nc3ccc4c(c3)OCCO4)c3ccc(C)cc3c2=O)cc1`, the survival is 84% (inactive). `COc1ccccc1OC(C)C(=O)N1CCN(CCc2ccccn2)CC1` (stereo not drawn): the survival was 82% (inactive). The figure for `CCc1ccc(Cn2c(CNS(=O)(=O)c3ccc(F)c(Cl)c3)nc3cccnc32)cc1` is -3% (active); for `COc1cccc(CC(=O)Nc2ccc(-c3nc4ccccc4s3)cc2)c1` it is -3% (active); for `CCN(CC)c1ccc(CN(C(=O)c2cc(=O)c3ccccc3o2)C2CCS(=O)(=O)C2)cc1` (stereo not drawn) it is 76% (inactive). The figure for `CC(C)NC(=O)CSc1nc2ccccc2nc1N1CCCCC1` is -28% (active); for `COc1cc2nc(NC(=O)c3ccc(S(=O)(=O)N4CCOCC4)cc3)sc2cc1OC` it is 79% (inactive); for `Cc1c(C(C)(C)C)sc(=N)n1C` it is 86% (inactive). The figure for `COc1ccc(NC(=O)C2CCCN(S(=O)(=O)c3ccc(F)cc3)C2)cc1` (stereo not drawn) is 85% (inactive); for `O=C(Nc1cccc(C(=O)N2CCCCC2)c1)c1nsc2ccccc12` it is 65% (inactive). On to `CCOc1ccc(CNC(=O)c2ccc3c(c2)nc2n3CCC(C)C2)cc1OC` (stereo not drawn), for which the survival was 73% (inactive). Then `CCc1ccc(-n2cnc3cc(C(=O)NCc4ccc(C)cc4)ccc32)cc1`, with 65% (inactive); and `Cc1cc(C)cc(NS(=O)(=O)c2ccc3[nH]cc(C(=O)NCc4ccccc4Cl)c(=O)c3c2)c1`, with 111% (inactive); and `CCCC(=O)Nc1ccc(Cl)c(NC(=O)c2cccnc2Cl)c1`, with 114% (inactive). On to `c1ccc(N2CCN(c3ncnc4c3nc3n4CCCCC3)CC2)cc1`, for which the survival is 72% (inactive). For `COc1cc(C2CC(=O)Nc3c2c(=O)[nH]c2ncnn32)ccc1O` (stereo not drawn), the survival was 77% (inactive). As for `COc1ccc(C(=O)NCC(c2cccs2)S(=O)(=O)c2ccc(C)cc2)cc1` (stereo not drawn), the survival is 143% (inactive). For `CCCC(=O)Nc1ccc2c(C)cc(C)nc2n1`, the survival is 99% (inactive). The figure for `Cc1c(C(=O)Nc2cccc(C(F)(F)F)c2)sc2nc[nH]c(=O)c12` is 73% (inactive); for `O=C(CC(c1cccs1)N1Cc2ccccc2C1=O)Nc1ccc(F)cc1` (stereo not drawn) it is 91% (inactive); for `CCOC(=O)CNC(=O)c1cc2c(=O)oc3ccccc3c2s1` it is 146% (inactive). Turning to `CCOc1nc(-c2ccccc2)ccc1-c1noc(-c2ccc(C)cc2)n1`, the survival was 109% (inactive).

Regarding `COC(=O)CCN(c1ccccc1)S(=O)(=O)c1cc(-c2cc(C)no2)ccc1OC`, the survival was 90% (inactive). Then `COc1cccc(N2CC(NC(=O)c3ccco3)CC2=O)c1` (stereo not drawn), with 10% (active); and `CC(C)(C)Sc1ccc(SC#N)s1`, with 23% (active); and `Cc1ccccc1NS(=O)(=O)c1ccc2c(c1)NC(=O)CCS2`, with 57% (inactive). Consider `Cc1ccc(Cl)cc1Nc1nc2ccccc2c2nncn12`, for which the survival was 92% (inactive). The figure for `CN(C(=O)CSc1nc2ccccc2n1Cc1cccc(C(F)(F)F)c1)c1ccccc1` is 87% (inactive); for `CCc1ccccc1NC(=O)CC(c1ccc(F)cc1)N1Cc2ccccc2C1=O` (stereo not drawn) it is 121% (inactive).

Regarding `COc1ccccc1NC(=O)c1cc2c(-c3ccccc3)nn(-c3ccccc3)c2s1`, the survival was 77% (inactive).

`O=C(Cc1ccccc1)Nc1cccnc1`: the survival was 116% (inactive). Then `Cc1ccc(S(=O)(=O)N2Cc3ccccc3CC2C(=O)N(C)C)cc1` (stereo not drawn), with 102% (inactive); and `CCc1ccc(-n2c(=O)c3c(C)c(C(=O)N(C)C)sc3n(CC(=O)Nc3cc(Cl)ccc3C)c2=O)cc1`, with 129% (inactive).

As to `Fc1ccc(Nc2c(-c3ccco3)nc3ccccn23)cc1`, the survival was 69% (inactive). On to `Cc1cccc(C)c1OCCn1c(CCNC(=O)C2CCCCC2)nc2ccccc21`, for which the survival is 65% (inactive).

Take `CCOC(=O)c1ccc(N2C(=O)c3n[nH]c(-c4ccco4)c3C2c2ccc(O)cc2)cc1` (stereo not drawn): the survival was 67% (inactive).

Consider `COc1ccc(CNC(=O)C2CCN(c3nc4ccccc4[nH]3)CC2)cc1OC`, for which the survival is 47% (inactive). `COc1cc(C(=O)Nc2nonc2-c2ccc(Cl)cc2)cc(OC)c1OC`: the survival was 94% (inactive). Then `CCc1ccc(NC(=O)Cn2ncc3c(C)n(Cc4cccc(Cl)c4)c(C)c3c2=O)cc1`, with 86% (inactive); and `COC(=O)c1sc2cccc(F)c2c1S(=O)(=O)N1CCN(c2ccccc2OC)CC1`, with 47% (inactive); and `CCc1ccc(-c2nc3c(c(SCc4ccccc4)n2)Cc2c(CO)cnc(C)c2O3)cc1`, with 89% (inactive). The figure for `O=C(Cn1nc(Cc2cccnc2)c2ccccc2c1=O)N1CCN(c2ccc(F)cc2)CC1` is 89% (inactive); for `Cc1ccc(-n2c(SCc3ccccc3F)nc3[nH]ncc3c2=O)cc1Cl` it is 77% (inactive).

On to `CCNC(=O)C1CCN(Cc2cc3ccccc3n2Cc2ccc(C)cc2)CC1`, for which the survival is 85% (inactive).
